High-throughput results deposited in PubChem BioAssay by National Center for Advancing Translational Sciences (NCATS).
GCN5L2 inh: GCN5L2 (KAT2A) acetyltransferase inhibition; GCN5L2 HAT assay, ThioGlo1 CoA-SH fluorescence; Potency, µM (highest dose often 58.9 µM), usual class: inhibitors; 390,000 tested, 0.21% active
Target sequence (Q92830 whole entry, looked up): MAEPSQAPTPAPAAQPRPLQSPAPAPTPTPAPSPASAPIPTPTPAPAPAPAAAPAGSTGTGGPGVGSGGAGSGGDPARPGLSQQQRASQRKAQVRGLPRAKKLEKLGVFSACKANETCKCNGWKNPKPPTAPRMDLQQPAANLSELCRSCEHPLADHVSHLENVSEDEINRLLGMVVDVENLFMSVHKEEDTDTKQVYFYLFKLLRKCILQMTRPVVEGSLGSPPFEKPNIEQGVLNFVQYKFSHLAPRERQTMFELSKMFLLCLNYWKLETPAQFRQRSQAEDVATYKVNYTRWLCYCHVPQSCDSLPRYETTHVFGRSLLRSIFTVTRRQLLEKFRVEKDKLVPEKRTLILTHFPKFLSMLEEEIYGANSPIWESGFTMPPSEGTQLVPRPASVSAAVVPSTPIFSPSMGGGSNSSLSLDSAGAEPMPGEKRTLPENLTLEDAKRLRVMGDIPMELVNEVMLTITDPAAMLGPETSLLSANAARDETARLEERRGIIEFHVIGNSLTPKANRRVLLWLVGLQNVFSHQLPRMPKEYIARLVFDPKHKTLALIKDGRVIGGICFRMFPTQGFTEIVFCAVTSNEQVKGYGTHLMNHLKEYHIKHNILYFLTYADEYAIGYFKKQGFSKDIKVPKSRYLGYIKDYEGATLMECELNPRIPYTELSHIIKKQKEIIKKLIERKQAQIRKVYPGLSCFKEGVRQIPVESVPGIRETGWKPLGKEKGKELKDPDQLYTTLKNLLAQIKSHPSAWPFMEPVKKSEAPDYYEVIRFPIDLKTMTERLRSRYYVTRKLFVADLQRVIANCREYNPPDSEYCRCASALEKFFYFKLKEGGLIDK
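ThioGlo1-coupled HAT assay: 20nM GCN5L2, 70uM acetyl-CoA, 75uM H3(1-25) peptide, pH 7.5. Fluorescence read at 340/540nm at start and after 20 min at room temperature.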
VDR inh: vitamin D3 receptor (human) inhibition. Potency, µM, hits mostly inhibitors. 400,000 tested, 0.93% active. P11473. VDR-SRC2-3 peptide fluorescence polarization, 2 h
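VDR–SRC2-3 interaction, FP format. Cmpds 23 nl via pintool, brief spin, 2 h ambient incubation.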
DT40 TDP1 no CPT: qHTS for Inhibitors of human tyrosyl-DNA phosphodiesterase 1 (TDP1): qHTS in cells in absence of CPT; DT40 Tdp1-/- hTDP1 cells, no CPT, ATP luminescence, 48 h; Potency, µM (highest dose often 46.2 µM), most hits filed as inhibitors; 420,000 tested, 15% active; note: nearly all actives have a fitted effect of over 55% in size
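Cells were dispensed at 400 per well, compounds added by pin tool, plates incubated ≥48 hr at 37 °C, then CellTiter-Glo added for 30 min at room temperature before luminescence reading. Line: DT40 Tdp1-/- complemented with hTDP1; camptothecin omitted.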
TDP1 cell CPT: DT40-hTDP1 cell growth loss with CPT; chicken DT40 Tdp1-/-;hTDP1 cells + 20 nM CPT, ATP luminescence, 48 h; Potency, µM (highest dose often 46.2 µM), actives largely listed as inhibitors; 420,000 tested, 12% active; note: nearly all actives have a fitted effect of over 55% in size
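Cell growth measured by CellTiter-Glo luminescence after a minimum 48 h, 37 C compound exposure with 20 nM CPT in Tdp1-knockout DT40 cells stably expressing hTDP1, seeded 400/well; qHTS titration format.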
PLK1 PBD block: inhibitors of human PLK1 polo-box domain binding. P53350. Plk1 PBD binding of FITC phosphopeptide, fluorescence polarization. Potency, µM, usual class: inhibitors. 360,000 tested, 2.8% active; note: series mostly up to about 57 µM; nearly all actives have a fitted effect of over 65% in size
TDP1 inh: blocks human tyrosyl-DNA phosphodiesterase 1; 350,000 tested, 0.28% active; Potency, µM (highest dose often 130 µM), most hits filed as inhibitors; Q9NUW8; recombinant TDP1, AlphaScreen DNA substrate cleavage; note: nearly all actives have a fitted effect of over 40% in size
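Recombinant E. coli-expressed Tdp1 (1 nM) preincubated with compound 15 min at RT, then 5'-biotin/3'-phosphotyrosine-FITC DNA substrate (15 nM) added for 5 min. AlphaScreen beads (10 ug/ml) added, 10 min RT; tyrosine-FITC cleavage read as signal loss.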
Of the large screens only hits and unclear results are named; the others gave an inactive call. An excerpt weighted towards active compounds, which were near 18% of everything screened. Calls come from the whole dose curve; as a rule, active = well fitted curve in the direction sought with a large enough effect; inconclusive = small, poorly fitted or top-dose-only effect, or another doubt; inactive = no such curve, though single readings can be large; an effect the other way counts as inactive or inconclusive.

CN(c1cccc(NC(=O)COc2ccc(Cl)cc2Cl)c1)S(C)(=O)=O	DT40 TDP1 no CPT inconclusive, TDP1 cell CPT 20.6µM
COC(=O)C[C@@H]1C=C[C@H](NC(=O)Nc2cc(F)ccc2F)[C@@H](CO)O1	none (no result: GCN5L2 inh, VDR inh, TDP1 inh)
Cc1cc(C)c(C#N)c(SCC(=O)CC(=O)OC(C)C)n1	TDP1 cell CPT inconclusive
C#CCN(C(=O)c1ccc(OC)c(OC2CCN(C(C)C)CC2)c1)C1CCCCC1	none
C[C@H]1O[C@@H](O[C@H]2[C@@H](O)C[C@H](O[C@H]3[C@@H](O)C[C@H](O[C@H]4CC[C@@]5(C)[C@H](CC[C@@H]6[C@@H]5C[C@@H](O)[C@]5(C)[C@@H](C7=CC(=O)OC7)CC[C@]65O)C4)O[C@@H]3C)O[C@@H]2C)C[C@H](O)[C@@H]1O	DT40 TDP1 no CPT 0.6µM, TDP1 cell CPT 0.84µM
Cc1n[nH]c(=O)nc1N/N=C/c1ccc(O)c([N+](=O)[O-])c1	DT40 TDP1 no CPT inconclusive
O=C(c1cc2ccccc2o1)N1CCN(S(=O)(=O)c2ccccc2)CC1	TDP1 cell CPT 11.6µM
CSc1ncccc1C(=O)N1CCN(S(=O)(=O)c2cc(C)ccc2C)CC1	none (no result: TDP1 inh)
COc1ccccc1CCc1nc2ccccc2n1C1CCN(C(=O)c2cc(C)nn2C)CC1	none (no result: GCN5L2 inh, VDR inh, PLK1 PBD block, TDP1 inh)
CCC(=O)N1CCc2cc(S(=O)(=O)NCCC(=O)Nc3cc(C)cc(C)c3)ccc21	PLK1 PBD block 27µM
Cc1cccc2sc(N(CCCN(C)C)C(=O)CCc3ccccc3)nc12	DT40 TDP1 no CPT inconclusive, TDP1 cell CPT 26µM
COc1ccc(-n2nnnc2C(c2cccc(OC)c2OC)N2CCN(C/C=C/c3ccccc3)CC2)cc1 (stereo unspecified)	DT40 TDP1 no CPT 18.4µM, TDP1 cell CPT 23.1µM (no result: GCN5L2 inh, VDR inh, TDP1 inh)
O=C(N/N=C\c1ccc(F)cc1)c1cc(OCC(F)(F)F)ccc1OCC(F)(F)F	none
O=C(Nc1cccc(Cl)c1Cl)c1cc(S(=O)(=O)NCc2ccc3c(c2)OCO3)ccc1F	none (no result: PLK1 PBD block)
CCOC(=O)C1(CCc2ccccc2)CCN(C(=O)C(C)n2cncn2)CC1 (stereo unspecified)	none
O=C(CSc1ccccc1)Nc1ccc(S(=O)(=O)NCC2CCCO2)cc1 (stereo unspecified)	PLK1 PBD block 23.8µM
CCOc1cc(/C=N\NC(=O)CC(=O)NCCc2ccccc2)ccc1O	none
Cc1cccc(NC(=O)CCS(=O)(=O)c2ccc3c(c2)NC(=O)CS3)n1	VDR inh inconclusive, DT40 TDP1 no CPT inconclusive, TDP1 cell CPT inconclusive, PLK1 PBD block 30µM
CN(C)C(=O)C1Cc2ccccc2CN1S(=O)(=O)c1ccc(F)cc1 (stereo unspecified)	none (no result: TDP1 inh)
Cc1cccc(N2CC(c3nc4ccccc4n3CCC3CCCCC3)CC2=O)c1 (stereo unspecified)	DT40 TDP1 no CPT 18µM, TDP1 cell CPT inconclusive (no result: PLK1 PBD block)
COc1ccc(Nc2ncnc3c2cnn3-c2ccccc2)cc1OC	TDP1 cell CPT inconclusive
C/C(=N/NC(=O)c1ccc2c(c1)OCO2)c1ccc(Br)s1	none
CN(C)C(=O)c1sccc1Oc1ccc(F)cc1[N+](=O)[O-]	PLK1 PBD block 24µM
COc1ccc(C(=O)OCC(=O)NC2CCCCCC2)c(OC)c1	DT40 TDP1 no CPT inconclusive
COc1ccc(NC(=O)CC2Sc3ncnn3C2=O)cc1 (stereo unspecified)	DT40 TDP1 no CPT 12µM, TDP1 cell CPT 5.2µM, PLK1 PBD block inconclusive
O=C1CN(C(=O)c2cc3ccccc3oc2=O)C(c2ccc(F)cc2)c2cc(Br)ccc2N1 (stereo unspecified)	DT40 TDP1 no CPT inconclusive, TDP1 cell CPT 13µM
O=C1C2C3C=CC(C3)C2C(=O)N1/N=C/c1cc(Br)cc([N+](=O)[O-])c1O (stereo unspecified)	DT40 TDP1 no CPT 23µM, TDP1 cell CPT inconclusive
Cc1ccc(C)c(C2NC(=O)c3ccccc3N2)c1 (stereo unspecified)	DT40 TDP1 no CPT 0.58µM, TDP1 cell CPT 0.73µM (no result: TDP1 inh)
CSc1ccc(C2Nc3cccc4cccc(c34)N2)cc1	DT40 TDP1 no CPT inconclusive, TDP1 cell CPT 15µM (no result: TDP1 inh)
Cc1cccc(-c2nc3ccccc3n3c(-c4ccccc4)c4c(=O)n(C)c(=O)n(C)c4c23)c1	none (no result: PLK1 PBD block)
CCc1ccc(NC(=O)C(=O)NCC(c2ccc3c(c2)OCO3)N2CCN(C)CC2)cc1 (stereo unspecified)	DT40 TDP1 no CPT 16.4µM, TDP1 cell CPT inconclusive (no result: PLK1 PBD block)
CC1=C(C(=O)N(C)C)CC(CC(=O)NCCCCc2ccccc2)C(=O)N1Cc1ccc(F)cc1 (stereo unspecified)	DT40 TDP1 no CPT inconclusive (no result: GCN5L2 inh, VDR inh, TDP1 inh)
Cc1nn(-c2ccccc2)c(=S)n1-c1ccccc1	DT40 TDP1 no CPT 13µM, TDP1 cell CPT 21µM
COc1ccc(Oc2ccc(S(=O)(=O)N3CCCCC3)cc2S(=O)(=O)N2CCCCC2)cc1	DT40 TDP1 no CPT inconclusive
CN1CCN(C(=O)/C(=C/c2ccccc2)c2ccccc2)CC1	none
CC1(C(=O)Nc2ccc3c(c2)OCCO3)CSCC(=O)N1Cc1ccco1 (stereo unspecified)	none (no result: GCN5L2 inh, VDR inh, TDP1 inh)
O=C(/C=C/C(=O)N1CCc2ccccc2C1)N1CCc2ccccc2C1	DT40 TDP1 no CPT inconclusive, TDP1 cell CPT inconclusive (no result: TDP1 inh)
COC(=O)CCC(C)C1CCC2C3CCC4CC(O)CCC4(C)C3CC(O)C12C (stereo unspecified)	DT40 TDP1 no CPT 21µM, TDP1 cell CPT 13µM (no result: GCN5L2 inh, TDP1 inh)
C=CCc1cc(C=O)cc(OCC)c1OCc1ccc(Cl)cc1	DT40 TDP1 no CPT inconclusive, TDP1 cell CPT inconclusive
Cc1ccc(NC(=O)COC(=O)/C=C/c2ccccc2)cc1S(=O)(=O)N1CCOCC1	none
O=C(C1=C[C@H](C2CCCCC2)C[C@H](OCCCCO)O1)N1CCN(Cc2ccc3c(c2)OCO3)CC1	DT40 TDP1 no CPT 18µM, TDP1 cell CPT 12µM
CCc1ccc(NS(=O)(=O)c2c(C(=O)N3CCOCC3)c(C)n(C)c2C)cc1	none
CCOC(=O)N1CCN(Cc2c(O)ccc3ccccc23)CC1	VDR inh inconclusive, PLK1 PBD block 11µM
CCOC(=O)CN1C(=O)C(Sc2n[nH]c(-c3ccccc3)n2)CCc2ccccc21 (stereo unspecified)	DT40 TDP1 no CPT 21µM, TDP1 cell CPT 21µM
CN(C)c1ccc(C(CNC(=O)c2ccccc2F)N2CCc3ccccc32)cc1 (stereo unspecified)	DT40 TDP1 no CPT inconclusive, TDP1 cell CPT 10µM (no result: PLK1 PBD block)
CC(=O)c1cccc(NC(=O)NC(C)c2ccc3c(c2)OCO3)c1 (stereo unspecified)	none
COc1ccccc1CNC(=O)c1cc2c(=O)oc3ccc(C)cc3c2s1	DT40 TDP1 no CPT inconclusive (no result: PLK1 PBD block)
Cc1cccc(C)c1N1CC(c2nc3ccccc3n2CC(=O)OC(C)C)CC1=O (stereo unspecified)	DT40 TDP1 no CPT 16µM, TDP1 cell CPT inconclusive (no result: PLK1 PBD block)
Cc1ccc(-c2nn3c(-c4ccccc4)nnc3o2)cc1	DT40 TDP1 no CPT inconclusive, TDP1 cell CPT inconclusive (no result: GCN5L2 inh, VDR inh, TDP1 inh)
